Measured values as given in PubChem BioAssay (NCATS).
Records with an inconclusive call do not appear. The source made the active and inactive calls. Calls follow the shape of the dose curve; as a rule, active = well fitted cell-killing curve with a large enough effect; inconclusive = small, poorly fitted or top-dose-only effect, or effect the other way; inactive = no such curve, though single readings can be large or run the other way.

Legend:
[1] = Quantitative High-Throughput drug screen in 47 multiple myeloma cell lines against the NCATS MIPE library collection: OCIMY7_PLB cell viability assay (AID 1918987); conditions: OCI-MY7 myeloma viability, CellTiter-Glo ATP, 48 h; viability (% of DMSO): at 45.8 µM (top of the series); also: nearly all actives have a fitted effect of over 65% in size
In short: (§1)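 500 cells/well; MIPE 4.0 drugs pin-transferred; 48 h, 37C, 5% CO2. CellTiter-Glo, 5 min RT, luminescence. Controls: DMSO 100%, media 0%.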

[2] = Quantitative High-Throughput drug screen in 47 multiple myeloma cell lines against the NCATS MIPE library collection: OCIMY5_PLB cell viability assay (AID 1918988); also: nearly all actives have a fitted effect of over 65% in size
In short: as §1

[3] = Quantitative High-Throughput drug screen in 47 multiple myeloma cell lines against the NCATS MIPE library collection: OPM1_PLB cell viability assay (AID 1918989); also: nearly all actives have a fitted effect of over 40% in size
In short: as §1

[4] = Quantitative High-Throughput drug screen in 47 multiple myeloma cell lines against the NCATS MIPE library collection: U266_ATCC cell viability assay (AID 1919864); also: nearly all actives have a fitted effect of over 35% in size;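 as to viability (% of DMSO control): 0% = media-only wells without cells and 100% = DMSO-only wells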
In short: as §1

[5] = Quantitative High-Throughput drug screen in 47 multiple myeloma cell lines against the NCATS MIPE library collection: XG6_PLB cell viability assay (AID 1919865); also: nearly all actives have a fitted effect of over 40% in size
In short: as §1

[6] = Quantitative High-Throughput drug screen in 47 multiple myeloma cell lines against the NCATS MIPE library collection: XG1_PLB cell viability assay (AID 1919866); also: nearly all actives have a fitted effect of over 35% in size
In short: as §1

[7] = Quantitative High-Throughput drug screen in 47 multiple myeloma cell lines against the NCATS MIPE library collection: VP6_DJ cell viability assay (AID 1919867); also: nearly all actives have a fitted effect of over 40% in size;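 as to viability (% of DMSO): 100% = DMSO-only wells and 0% = wells with media alone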
In short: as §1

[8] = Quantitative High-Throughput drug screen in 47 multiple myeloma cell lines against the NCATS MIPE library collection: PE2_PLB cell viability assay (AID 1919869); also: nearly all actives have a fitted effect of over 35% in size
In short: as §1

[9] = Quantitative High-Throughput drug screen in 47 multiple myeloma cell lines against the NCATS MIPE library collection: UTMC2_PLB cell viability assay (AID 1919868); conditions: CellTiter-Glo ATP luminescence, 48 h; viability (% of DMSO control): at 45.8 µM (top of the series); also: nearly all actives have a fitted effect of over 55% in size;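 as to viability (% of DMSO control): 100% = DMSO-only wells and 0% = media-only wells without cells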
In short: as §1

[10] = Quantitative High-Throughput drug screen in 47 multiple myeloma cell lines against the NCATS MIPE library collection: SKMM1_PLB cell viability assay (AID 1919863); conditions: SKMM1 myeloma viability, CellTiter-Glo ATP, 48 h; viability: active compounds read low; also: nearly all actives have a fitted effect of over 35% in size
In short: as §1
Potency is read from the fitted curve at half-maximal effect.

NC1(C(=O)N[C@@H](CCO)c2ccc(Cl)cc2)CCN(c2ncnc3[nH]ccc23)CC1
active: Potency [1] 3.72 µM | Potency [2] 5.26 µM | Potency [3] 1.48 µM | Potency [4] 13.2 µM | Potency [5] 20.9 µM | Potency [6] 4.18 µM | Potency [7] 0.235 µM | Potency [8] 5.9 µM

Cc1ccc(NC(=O)Nc2cc(C(F)(F)F)ccc2F)cc1Nc1ccc2c(c1)NC(=O)C2=Cc1ccc[nH]1
active: Potency [1] 2.96 µM | Potency [2] 23.5 µM | Potency [3] 4.69 µM | Potency [5] 5.26 µM | Potency [6] 6.62 µM | Potency [7] 5.26 µM | Potency [9] 8.33 µM | Potency [8] 4.18 µM

O=C1NC(=O)C(c2cnc3ccccn23)=C1c1cn2c3c(cccc13)CN(C(=O)N1CCOCC1)CC2
active: Potency [1] 0.0743 µM | Potency [2] 0.372 µM | Potency [3] 10.5 µM | Potency [5] 1.87 µM | Potency [7] 5.26 µM | Potency [9] 0.001 µM
inactive: Potency [4]

Cc1ccc(NC(=O)c2cccc(N(C)C)c2)cc1NC(=O)c1ccc(O)cc1
active: Potency [1] 0.059 µM | Potency [2] 1.32 µM | Potency [3] 23.5 µM | Potency [6] 0.0469 µM | Potency [7] 0.469 µM | Potency [9] 0.332 µM | Potency [8] 18.7 µM

CN[C@@H]1CN(c2ccc3c(=O)c(C(=O)O)cn(-c4nccs4)c3n2)C[C@@H]1OC
active: Potency [1] 5.75 µM | Potency [2] 12.9 µM | Potency [3] 14.4 µM | Potency [4] 8.12 µM | Potency [5] 1.62 µM | Potency [6] 7.24 µM | Potency [8] 1.82 µM

COc1c(C)cnc(Cn2cnc3c(Cl)nc(N)nc32)c1C
active: Potency [1] 0.0418 µM | Potency [2] 0.0935 µM | Potency [3] 0.148 µM | Potency [4] 0.166 µM | Potency [5] 0.264 µM | Potency [6] 0.118 µM | Potency [7] 0.148 µM | Potency [8] 0.235 µM

CCOC(=O)N1CCN([N+]([O-])=NOc2cc(ON=[N+]([O-])N3CCN(C(=O)OCC)CC3)c([N+](=O)[O-])cc2[N+](=O)[O-])CC1
active: Potency [1] 2.96 µM | Potency [2] 2.35 µM | Potency [3] 5.9 µM | Potency [4] 7.43 µM | Potency [5] 4.69 µM | Potency [6] 4.18 µM | Potency [7] 6.62 µM | Potency [9] 8.33 µM | Potency [8] 2.96 µM

C[C@@H]1CC=CC=CC=CC=C[C@@H](O[C@@H]2O[C@H](C)[C@@H](O)[C@H](N)[C@H]2O)C[C@@H]2O[C@](O)(C[C@@H](O)C[C@@H]3O[C@@H]3C=CC(=O)O1)C[C@H](O)[C@@H]2C(=O)O
active: Potency [1] 2.96 µM | Potency [2] 11.8 µM | Potency [3] 16.6 µM | Potency [7] 10.5 µM | Potency [8] 9.35 µM

COc1ccc(-c2ccc3ncc4c(c3c2)n(-c2ccc(N3CCNCC3)c(C(F)(F)F)c2)c(=O)n4C)cn1
active: Potency [1] 0.0059 µM | Potency [10] 0.526 µM | Potency [4] 0.118 µM
inactive: Potency [3]

COc1cc2c(cc1OC)CC(=O)N(CCCN(C)C[C@H]1Cc3cc(OC)c(OC)cc31)CC2
inactive: Potency [1] | Potency [5] | Potency [6]
active: Potency [2] 16.6 µM | Potency [4] 16.6 µM

CC(C)(O)CC(=O)NCCn1ccc2ncnc(Nc3ccc(Oc4cccc(C(F)(F)F)c4)c(Cl)c3)c21
inactive: Potency [7]
active: Potency [1] 13.2 µM | Potency [3] 26.4 µM | Potency [10] 23.5 µM | Potency [4] 16.6 µM | Potency [8] 23.5 µM

C[C@@H]1C[C@H]2[C@@H]3CCC4=CC(=O)C=C[C@]4(C)[C@@]3(F)[C@@H](O)C[C@]2(C)[C@@]1(O)C(=O)CO
inactive: Potency [1] | Potency [3] | viability [10] 118% | Potency [4] | Potency [5] | Potency [6] | Potency [9] | Potency [8]

CC1C(=O)OC2C(O)C34C5CC(C(C)(C)C)C36C(OC(=O)C6O)OC4(C(=O)O5)C12O (stereo not given)
inactive: Potency [1] | Potency [3] | Potency [4] | Potency [8]
active: Potency [10] 11.8 µM

CCCCN(CCCC)CC(O)c1cc(Cl)cc2c1-c1ccc(Cl)cc1C2=Cc1ccc(Cl)cc1 (stereo not given)
inactive: Potency [4]
active: Potency [1] 26.4 µM | Potency [3] 18.7 µM | Potency [10] 33.2 µM | Potency [5] 26.4 µM | Potency [6] 23.5 µM | Potency [7] 23.5 µM | Potency [8] 20.9 µM

COc1cc(Cl)cn2c(-c3cccc(NC4CNC4)n3)cnc12
active: Potency [1] 9.35 µM | Potency [2] 13.2 µM | Potency [10] 9.35 µM | Potency [5] 2.96 µM | Potency [6] 11.8 µM | Potency [7] 14.8 µM

CC(C)n1c(C=C[C@H](O)C[C@H](O)CC(=O)O)c(-c2ccc(F)cc2)c2ccccc21
active: Potency [1] 4.18 µM | Potency [3] 5.26 µM | Potency [10] 16.6 µM | Potency [4] 4.18 µM | Potency [5] 16.6 µM | Potency [6] 4.69 µM | Potency [7] 16.6 µM | Potency [8] 14.8 µM

COc1cc([C@H]2Oc3cc([C@H]4Oc5cc(O)cc(O)c5C(=O)[C@H]4O)ccc3O[C@H]2CO)ccc1O
active: Potency [1] 8.33 µM | Potency [3] 14.8 µM | Potency [10] 23.5 µM | Potency [5] 14.8 µM | Potency [6] 16.6 µM | Potency [7] 11.8 µM

CN1c2ccccc2C(=O)N2CCc3c([nH]c4ccccc34)C21 (stereo not given)
active: Potency [1] 20.9 µM | Potency [4] 16.6 µM | Potency [5] 14.8 µM
inactive: Potency [2] | viability [10] 100%

CC(C)C[C@@H](C(=O)N[C@H](C(=O)OC1CCCC1)c1ccccc1)[C@H](O)C(=O)NO
active: Potency [1] 14.8 µM | Potency [2] 20.9 µM | Potency [10] 20.9 µM | Potency [5] 14.8 µM | Potency [7] 16.6 µM | Potency [8] 29.6 µM

CC1=C[C@@H]2[C@@H]([C@@H](O)C[C@@]3(C)[C@H]2C[C@@H](C)[C@]3(O)C(=O)CO)[C@@]2(C)Cc3cnn(-c4ccccc4)c3C=C12
active: Potency [1] 9.35 µM | Potency [2] 1.87 µM | Potency [10] 18.7 µM | Potency [4] 20.9 µM | Potency [5] 20.9 µM | Potency [8] 23.5 µM

Cc1ccc2c(=O)c3cccc(CC(=O)O)c3oc2c1C
active: Potency [1] 26.4 µM | Potency [2] 18.7 µM | Potency [4] 18.7 µM | Potency [8] 20.9 µM

COc1cc2c(cc1Cc1cccc(Cl)c1F)c(=O)c(C(=O)O)cn2[C@H](CO)C(C)C
active: Potency [1] 18.7 µM | Potency [2] 7.43 µM | Potency [5] 18.7 µM | Potency [6] 18.7 µM | Potency [7] 10.5 µM | Potency [8] 23.5 µM

O=C(Nc1ncc(SCCN2CCCC2)s1)[C@]1(c2ccc(S(=O)(=O)C3CC3)cc2)C[C@@H]1C1CCCCC1
active: Potency [1] 18.7 µM | Potency [3] 16.6 µM | Potency [10] 23.5 µM | Potency [4] 8.33 µM | Potency [5] 10.5 µM | Potency [6] 8.33 µM | Potency [7] 9.35 µM

COc1ccc(-c2cc(=O)c3c(O)cc(O[C@@H]4O[C@H](CO[C@@H]5O[C@@H](C)[C@H](O)[C@@H](O)[C@@H]5O)[C@@H](O)[C@H](O)[C@@H]4O)cc3o2)cc1O
active: Potency [1] 10.5 µM | Potency [2] 18.7 µM | Potency [4] 18.7 µM | Potency [5] 9.35 µM | Potency [6] 8.33 µM | Potency [7] 14.8 µM | Potency [8] 23.5 µM
inactive: viability [10] 120%

CCCCCCCCCCCCCC(=O)N[C@H](CO)[C@H](O)c1ccc([N+](=O)[O-])cc1
active: Potency [1] 16.6 µM | Potency [3] 26.4 µM | Potency [10] 7.43 µM | Potency [5] 23.5 µM | Potency [6] 20.9 µM | Potency [7] 26.4 µM | Potency [9] 18.7 µM | Potency [8] 26.4 µM
inactive: Potency [4]

CON(C)C(=O)N1N=C(c2cc(F)ccc2F)S[C@]1(CCCN)c1ccccc1
inactive: Potency [1] | Potency [2] | viability [10] 61.2% | Potency [8]

CN1CC(=O)NC1=NC(=O)Nc1cccc(Cl)c1
inactive: Potency [7]
active: Potency [1] 13.2 µM | Potency [3] 18.7 µM | Potency [10] 18.7 µM | Potency [4] 20.9 µM | Potency [5] 23.5 µM | Potency [6] 29.6 µM | Potency [8] 20.9 µM

Cc1ccc(S(=O)(=O)Nc2nc3ccccc3nc2Nc2ccc3nsnc3c2)cc1
active: Potency [1] 1.44 µM | Potency [3] 1.15 µM | Potency [10] 7.24 µM | Potency [5] 0.0724 µM | Potency [6] 0.575 µM | Potency [7] 0.645 µM | Potency [9] 1.02 µM

CN(C)c1nc(Cc2ccc(NC(=O)c3ccc(C(F)(F)F)cc3)cc2)nc(N(C)C)c1CC(=O)O
inactive: Potency [1] | Potency [3] | viability [10] 127% | Potency [4] | Potency [6] | Potency [8]

Cc1[nH]c(C=C2C(=O)Nc3ccc(S(=O)(=O)N(C)c4cccc(Cl)c4)cc32)c(C)c1C(=O)N1CCN(C)CC1
active: Potency [1] 18.7 µM | Potency [3] 9.35 µM | Potency [10] 20.9 µM | Potency [4] 23.5 µM | Potency [5] 9.35 µM | Potency [7] 13.2 µM | Potency [9] 11.8 µM | Potency [8] 16.6 µM

C[C@@H]1[C@H](O)[C@@H](C)C=CC=CC=CC=CC=CC=CC=C[C@H](O[C@@H]2O[C@H](C)[C@H](O)[C@H](N)[C@@H]2O)C[C@@H]2O[C@](O)(C[C@@H](O)C[C@@H](O)[C@H](O)CC[C@@H](O)C[C@@H](O)CC(=O)O[C@H]1C)C[C@H](O)[C@@H]2C(=O)O
active: Potency [1] 11.8 µM | Potency [2] 4.18 µM | Potency [10] 5.26 µM | Potency [6] 2.96 µM | Potency [7] 3.72 µM
inactive: Potency [5]
